Screens: PubChem BioAssay, several laboratories
The list is not random: actives were taken first. Their share in the collection is about 4.3%.
MITF act: activators of MITF-driven TRPM1 promoter reporter, primary screen, cell-based, SK-MEL-5, luciferase, single point | SK-MEL-5 TRPM1-promoter luciferase, 24 h; % of positive control, neutral wells = 0 | activation, % at 12.5 µM | hit rate 0.75% among 300,000;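 active means mean activation of at least 80% with every replicate also reaching 80%; inconclusive means mean reaches 80% but some replicate falls short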;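 further: 0% = neutral control wells and 100% = parthenolide positive control wells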
HSF1 inh: HSF1 inhibitors in luciferase reporter cells, primary screen, cell-based, NIH3T3, luminescence. NIH3T3-HGL HSE-luciferase, MG132-induced, luminescence 8 h; stronger effect = lower value. activity change, negative = inhibition, % at 7.5 µM (by protocol). hit rate 0.77% among 300,000;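 active means more than half of replicate wells show activity change below -50%, luminescence cut by over half; inconclusive means some wells, but at most half, below -50%; inactive means no replicate well below -50%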;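 further: luciferase reports HSF-1 transcriptional activity via heat shock element; 0% = median of DMSO wells and -100% = zero luminescence signal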
esBAF inh: Bmi1 luciferase reporter increase in mESCs, primary screen, esBAF inhibitor project, mouse ES cells, Bmi1 luciferase knock-in, single point; 24 h; 100% = twice the neutral-well signal; AID 602393, 2012; reporter increase, % at 12.5 µM; hit rate 2% among 350,000; in the data active means activation above about 40%; inconclusive means no clear call, values can overlap the other calls;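 further: 0% = median of the plate's neutral control wells and 100% = double that signal; a rise in the Bmi1 reporter signal indicates esBAF inhibition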
Wnt act: Wnt/beta-catenin pathway activators, primary screen, cell-based, plate reader, single point; hit rate 1.2% among 300,000; activation, % at 9.35 µM; Wnt/beta-catenin reporter cell assay, activator; AID 743398, 2014; in the data active means activation above about 30%, passing the limit was not always enough; inconclusive means no clear call, values can overlap the other calls;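 further: 0% = neutral control wells and 100% = positive control wells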
SMARCA2 act: SMARCA2 (BRM) function activators, primary screen, cell-based, luminescence, high throughput; hit rate 1% among 370,000; MG213 cells, MMTV-luciferase reporter, dexamethasone, overnight; AID 652017, 2013; activation, % at 9.1 µM; in the data active means activation above about 7.8%;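 further: 0% = vehicle wells and 100% = reference activator wells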
HSF1 activator: HSF-1 activators, primary screen, NIH3T3-HGL cells, MG132 stress, luminescence, single point. NIH3T3-HGL HSF-1 luciferase reporter, 8 h; 100% = twice DMSO control signal. activation, % at 9 µM. AID 504408, 2011. hit rate 1.7% among 300,000;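 active means mean replicate activation of at least 50% with a set share of replicates each reaching 50%; inconclusive means only one of those two conditions met; inactive means mean below 50% and too few replicates reaching it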;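 further: 0% = median of the neutral control wells and 100% = twice that signal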
* = called active by the depositor; ? = inconclusive; · = no result shown.

SMILES	MITF act	HSF1 inh	esBAF inh	Wnt act	SMARCA2 act	HSF1 activator
CCN(CC)c1ccc(/C=N/Nc2nc3ccccc3[nH]2)c(O)c1	-41	132	-14	·	0	169*
Cc1nn(-c2ccccc2)cc1C(=S)Nc1ccccc1	27	21	49*	-3	2	34
Cc1ccc(NC(=O)NC2CCCCC2)cc1Cl	?	·	85*	·	3	·
COc1ccc(NC(=O)Nc2ccc3c(c2)CC(=O)N([C@H](C)CO)C[C@H](C)[C@@H](CN(C)Cc2ccccc2)O3)cc1	·	·	-2	·	·	·
COC1CCN(C(=O)C2CCC(=O)N(C3CCCCCC3)C2)CC1 (centres undefined)	68	-1	56*	23	6	4
CC1=C(C(=O)OCC2CCCO2)C(c2ccccc2)NC(=O)N1 (centres undefined)	-13	3	-7	1	0	6
Cc1cccc(-n2ncc3c(NCc4ccc5c(c4)OCO5)ncnc32)c1	·	-8	8	-1	7	-5
O=C1c2ccccc2NC(c2cccc(F)c2)N1Cc1ccco1 (centres undefined)	8	31	-6	-3	1	38
COc1ccc(S(=O)(=O)N(C)C[C@@H]2OCCCC[C@@H](C)Oc3ccc(NC(=O)C4CCCCC4)cc3C(=O)N([C@@H](C)CO)C[C@@H]2C)cc1	·	·	21	·	·	·
O=C(C=Cc1ccc(Cl)s1)c1ccc(Cl)s1	27	·	-1	1	-4	·
COc1ccc(OCc2cc(C(=O)N3CCCCCCC3)no2)c(Cl)c1	28	12	·	14	1	14
Clc1ccccc1CSc1ncn(-c2ccccc2)n1	58	42	67*	·	5	67*
O=C(NC(=S)N1CCN(c2ccc([N+](=O)[O-])cc2Cl)CC1)c1ccco1	-1	43	·	-2	-1	55*
Cc1ccc(-c2nnc(Oc3cccc(C)c3)c3ccccc23)cc1	41	25	53*	2	2	29
Cc1csc(NC(=S)NC(=O)c2ccccc2)n1	109*	5	?	24	4	18
COc1ccc(C(=O)NCCn2cc(SCC(=O)N3CCOCC3)c3ccccc32)cc1	0	-12	42*	·	-3	-15
O=[N+]([O-])c1ccc(-c2cn3c(n2)SCC3)cc1	·	10	60*	-3	-3	29
CSc1cccc(NC(=O)CN(C)S(=O)(=O)c2ccccc2)c1	11	21	1	-1	2	67*
CCOc1cc(/C=C2/C(=O)ON=C2C)ccc1OCc1ccc(F)cc1	-59	22	-8	·	1	63*
Cc1ccn2cc(-c3cccc(NC(=O)c4cccs4)c3)nc2c1	37	22	·	-1	3	36
Fc1cccc(-c2nnn3c2nc(Cl)c2ccccc23)c1	-11	356	?	40*	3	454*
O=C(CSc1nc2ccccc2s1)c1ccc(O)cc1O	41	3	51*	0	1	31
Cn1c(=O)cc(OCCCC(=O)NC2CCCC2)c2ccccc21	·	23	-1	20	2	56*
CC1(C)Cc2c(sc3nc(-c4cc5ccccc5o4)n(N)c(=O)c23)CO1	129*	21	48*	·	5	43
COc1ccc2cc3c(N)nn(C(=O)c4ccccc4[N+](=O)[O-])c3nc2c1	-14	-53*	·	-4	-5	-63
COc1ccc(OCc2cc(C(=O)N3CCN(CC4CC4)CC3)no2)c(Cl)c1	47	28	39	17	3	41
CC(=O)N(C)C[C@H]1Oc2cc(C#Cc3ccc(F)cc3)ccc2S(=O)(=O)N([C@@H](C)CO)C[C@H]1C	·	·	4	·	·	·
Cc1ccc2cccc(OC(=O)/C=C\c3ccccc3)c2n1	·	7	·	0	4	2
O=c1c2ccccc2nc2sc(Nc3ccc(F)cc3)nn12	51	·	?	29	4	·
